# From the supplement of paper PMC13380429
# Unmarked numbers belong to inactive results.
# Test system: Vero E6 infected with SARS-CoV-2
# Test: inhibition of SARS-CoV-2 cytopathic effect; higher = more antiviral protection, active = above 15
# Settings: 48 h
SMILES,inhibition of SARS-CoV-2 cytopathic effect (1 nM) [%],inhibition of SARS-CoV-2 cytopathic effect (8.33 nM) [%],inhibition of SARS-CoV-2 cytopathic effect (100 nM) [%],inhibition of SARS-CoV-2 cytopathic effect (833.33 nM) [%],inhibition of SARS-CoV-2 cytopathic effect (10000 nM)
"C1CCC2(CC1)CCNCC2 [4,4-pentamethylenepiperidine]",0.06,0.78,-1,1.32,0.37%
Oc1cc(Cl)ccc1Oc1ccc(Cl)cc1Cl [triclosan],-1.92,-0.14,1.39,-0.77,7.81%
CCSc1ccc2c(c1)N(CCCN1CCN(C)CC1)c1ccccc1S2 [thiethylperazine],-3.78,-1.48,-1.97,-4.23,22.5% (active)
Cc1cccn2c(=O)c(-c3nnn[nH]3)cnc12 [pemirolast],-0.01,0.57,0.12,3.15,-1.12%
N#C/C(=C1/SCC(c2ccccc2Cl)S1)n1ccnc1 (stereo not given) [lanoconazole],0.51,2.17,4.14,0.83,0.48%
O=C1S/C(=C\c2ccc(OCc3cccc(B(O)O)c3)cc2)C(=O)N1Cc1ccc(F)cc1,-1.35,1.46,0.45,3.95,-1.14%
C[C@H]1[C@@H](O)O[C@@H]2O[C@@]3(C)CC[C@H]4[C@H](C)CC[C@@H]1[C@@]24OO3,0.99,1.14,1.39,1.43,0.11%
O=C(O)c1cc(-c2ccccc2)nc2ccccc12 [cinchophen],-0.85,-0.04,-2.56,0.2,2.97%
CC(C)c1ccc2c(c1)CC[C@H]1[C@](C)(CN)CCC[C@]21C [lylamine],-2.24,0.4,0.03,-2.43,-18.1%
CC(=O)Nc1ccc(C(=O)Nc2ccccc2N)cc1 [tacedinaline],1.04,1.48,-0.39,-3.01,-1.74%
c1ccc(COCCCc2c[nH]cn2)cc1 [proxyfan],-1.62,-1.11,-0.96,0.04,-3.35%
COc1cc(C(=O)NCC2(N(C)C)CCCC2)cc(OC)c1OCc1ccccc1,0.5,4.04,5.81,-2.21,-8%
O=c1cc(-c2ccc(O)c(O)c2)oc2cc(O)cc(O)c12 [luteolin],1.96,0.53,-1.61,-0.15,7.72%
C/C(=C\c1csc(C)n1)[C@@H]1C[C@@H]2O[C@]2(C)CCC[C@H](C)[C@H](O)[C@@H](C)C(=O)C(C)(C)[C@@H](O)CC(=O)N1 [ixabepilone],-3.63,0.38,-5.48,-6.58,-2.57%
CC1(C)OC[C@H](NC(=O)Nc2ccc(Br)cc2Br)[C@H](c2ccccc2)O1,-1.15,0.87,-2.04,-3.68,-5.84%
CO[C@H]1/C=C/O[C@@]2(C)Oc3c(C)c(O)c4c(O)c(cc(O)c4c3C2=O)NC(=O)/C(C)=C\C=C\[C@H](C)[C@H](O)[C@@H](C)[C@@H](O)[C@@H](C)[C@H](OC(C)=O)[C@@H]1C [rifamycin-sv],0.74,1.12,3.4,4.53,2.73%
CCC(=O)N[C@@H]1Cc2ccccc2[C@H](c2ccccc2)C1,1.13,2.8,2.79,3.72,2.13%
O=C(O)c1ccc(/C=C2\SC(=S)N(c3cccc(C(F)(F)F)c3)C2=O)cc1,-0.08,-0.83,-2.17,-1.38,-0.46%
